Compounds with a hit are over-represented: about 4.3% of the library has one in this group of screens.
D3 ag: D3 dopamine receptor (human) agonism. P35462. D3R DiscoveRx beta-arrestin cells, luminescence, 90 min. max activation, %. hit rate 0.58% among 410,000. AID 652048; in the data active = max activation above about 30%
Target sequence (P35462 whole entry, looked up): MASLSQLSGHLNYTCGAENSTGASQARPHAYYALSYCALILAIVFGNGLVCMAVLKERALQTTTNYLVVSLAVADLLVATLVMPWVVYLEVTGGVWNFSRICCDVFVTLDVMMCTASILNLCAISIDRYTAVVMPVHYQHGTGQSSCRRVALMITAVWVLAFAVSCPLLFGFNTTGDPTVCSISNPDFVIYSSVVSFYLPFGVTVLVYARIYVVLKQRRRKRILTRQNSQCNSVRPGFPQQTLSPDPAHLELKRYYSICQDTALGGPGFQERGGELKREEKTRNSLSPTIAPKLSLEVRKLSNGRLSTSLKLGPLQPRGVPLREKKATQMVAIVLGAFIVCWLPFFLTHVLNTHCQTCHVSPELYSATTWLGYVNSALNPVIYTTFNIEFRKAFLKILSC
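Cells at 1500/well, incubated overnight, then treated with pinned compounds (dopamine as control) for 90 min at 37 degrees C. DiscoveRx reagent added for 30 - 60 minutes at room temperature; luminescence read.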
GLP-1R agonist: GLP-1 receptor (human) agonism | AID 624172 | Potency, µM (series often up to 45.6 µM), most hits filed as activators | HEK293 GLP-1R CRE-luciferase, luminescence, 4-6 h; cells express a hypersensitive GLP-1R form | hit rate 0.007% among 380,000
DRD3 antagonist: D3 dopamine receptor (human) antagonism; D3R cells, DiscoveRx beta-arrestin luminescence, antagonist mode; hits give low values; max response, negative = inhibition, %; AID 652054; hit rate 2.5% among 360,000; in the data active = max response below about -50%; inconclusive = no clear call, values can overlap the other calls
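Cells expressing the human receptor were seeded at 1500 cells/well, incubated overnight at 37 degrees C in 5% CO2, then exposed to library compounds with dopamine controls for 90 minutes at 37 degrees C before luminescent detection.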
GLP1R inv ag: GLP-1 receptor (human) inverse agonism; P43220; HEK293 GLP-1R CRE-luciferase, luminescence, 24 h; GLP-1R form is constitutively active; Potency, µM (highest dose often 38.3 µM), usual class: inhibitors; hit rate 1.6% among 410,000; AID 624417; also: nearly all actives have a fitted effect of over 55% in size
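Cells are plated, allowed 12 hours at 37 deg C, then treated with compounds for 24 hr before luciferase detection reagent is added and luminescence is read after 12 min at room temperature. The HEK293 line carries constitutively active GLP-1R with a cAMP-responsive reporter.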
Each line names hits and unclear results; the compound was inactive in the other large screens. Unless noted, calls follow the shape of the dose curve; as a rule, active = well fitted curve in the direction sought with a large enough effect; inconclusive = small, poorly fitted or top-dose-only effect, or another doubt; inactive = no such curve, though single readings can be large; an effect the other way counts as inactive or inconclusive.

O=C(Nc1ccccc1)C1=C(c2ccccc2)S(=O)(=O)CCS1(=O)=O	DRD3 antagonist -105
O=[N+]([O-])c1ccc2n[nH]nc2c1	DRD3 antagonist -70
CCOc1ccccc1OCCN1CCC(Cc2ccccc2)CC1	DRD3 antagonist -99, GLP1R inv ag inconclusive
COc1cc(C=C2CCC/C(=C\c3ccc(O)c(OC)c3)C2=O)ccc1O	none (no result: GLP-1R agonist, DRD3 antagonist, GLP1R inv ag)
COc1ccc(C(=O)Cn2c(NCCCO)nc3ccccc32)cc1	none
COc1ccc([N+](=O)[O-])cc1/C=N/NC(=O)CNC(=O)c1cccc(F)c1	DRD3 antagonist -117
CCC(c1nc2ccccc2[nH]1)n1c(-c2ccnc(Cl)c2)nc2ccccc21 (configuration not stated)	DRD3 antagonist -75 (no result: GLP-1R agonist)
Cc1csc2nc(COC(=O)c3ccc(NC(=O)c4ccccc4Br)cc3)cc(=O)n12	GLP1R inv ag inconclusive (no result: GLP-1R agonist, DRD3 antagonist)
COc1ccc2nc(N(CCN(C)C)C(=O)c3ccc(C(=O)c4ccccc4)cc3)sc2c1	none
CCOc1ccc(C(=O)NC(=S)Nc2ccccc2N2CCCCC2)cc1[N+](=O)[O-]	GLP1R inv ag inconclusive
Cc1cccn2cc(CSc3nnc(Nc4ccc(C(C)C)cc4)s3)nc12	GLP1R inv ag 10µM
CCOC(=O)C1(CCOc2ccccc2)CCN(Cc2ccc(-n3cccn3)cc2)CC1	DRD3 antagonist -71, GLP1R inv ag inconclusive
O=C(OCC(=O)N(CCc1ccccc1)Cc1ccccc1)c1ccccc1NCCO	GLP1R inv ag 10µM
CCOc1ccccc1NC(=O)NCCN1CCCCC1	DRD3 antagonist inconclusive
CCN(CC)S(=O)(=O)c1ccc2c(c1)nc(CCC(=O)Nc1cccc(C(F)(F)F)c1)n2CC	GLP1R inv ag 10µM
Cc1ccc(Cn2c(CN3CCN(C(=O)c4ccco4)CC3)nc3c2c(=O)n(C)c(=O)n3C)cc1	D3 ag 37
CCOc1ccc(NC(=O)c2cnc3sc(N4CCOCC4)nn3c2=O)cc1	none (no result: GLP-1R agonist, DRD3 antagonist)
CSCc1cc(N(C)c2ccccc2)nc(-c2ccccn2)n1	DRD3 antagonist -75.4, GLP1R inv ag inconclusive
O=C(NC(c1ccc(F)cc1)c1ccc2ccccc2n1)C1CCN(CCOc2ccc(Cl)cc2Cl)CC1 (configuration not stated)	GLP1R inv ag inconclusive
CSCCC(NC(=O)c1ccccc1)C(=O)N1CCN(C(=O)c2ccccc2)CC1 (configuration not stated)	none
O=C(O)[C@@H]1C[C@H](CP(=O)(O)O)CCN1	none (no result: GLP-1R agonist, DRD3 antagonist, GLP1R inv ag)
CCCCCNC(=O)C(c1ccccc1)n1c(=O)c(-c2cc3ccccc3[nH]2)nc2ccccc21 (configuration not stated)	GLP1R inv ag inconclusive (no result: GLP-1R agonist)
COc1ccc(C(=O)N2CCN(c3nc4c(C)c(Cl)ccc4s3)CC2)c(OC)c1	D3 ag 34 (no result: GLP-1R agonist, DRD3 antagonist)
Cc1ccc(S(=O)(=O)N2CCN(C3CC4CCC3C4)CC2)cc1 (configuration not stated)	DRD3 antagonist -60.7, GLP1R inv ag inconclusive
CCc1cc2c(COC(=O)c3cccc(NS(C)(=O)=O)c3)cc(=O)oc2cc1O	GLP1R inv ag 4µM
CCOC(=O)c1c(C)oc2ccc(OCc3cc(C(=O)OC)oc3C)cc12	D3 ag 33
CC(C)(C)NC(=O)C(c1ccccc1)n1c(=O)c(-c2ccccc2)nc2ccccc21 (configuration not stated)	GLP1R inv ag 11µM (no result: GLP-1R agonist)
N#Cc1ccccc1CSc1nnc(-c2ccccc2)o1	none (no result: DRD3 antagonist)
COc1ccc(NC(=O)CN2CCN(c3ccccc3Cl)CC2)cc1	DRD3 antagonist -61, GLP1R inv ag inconclusive
Cc1ccc(CNC(=O)CCCCn2c(=O)c3ccccc3n(Cc3ccc(Cl)cc3)c2=O)cc1	none (no result: DRD3 antagonist)
COc1ccc(C(=O)Nc2ccc(C(=O)OCc3cc(=O)n4nc(C5CC5)sc4n3)cc2)cc1	none (no result: GLP-1R agonist, DRD3 antagonist)
Cc1cccc(NS(=O)(=O)c2cccc(C(=O)NCC(c3ccco3)N3CCCCC3)c2)c1 (configuration not stated)	DRD3 antagonist -64, GLP1R inv ag inconclusive
Cc1cccc(NC(=S)NC(=O)c2cc(-c3ccccc3)nc3ccccc23)c1	DRD3 antagonist -54, GLP1R inv ag inconclusive
CS(=O)(=O)NCCc1csc2nc(-c3ccccc3)nn12	none (no result: GLP-1R agonist, DRD3 antagonist)
COc1cc(-c2nc(Cn3nnc(C(=O)Nc4ccccc4C)c3C)c(C)o2)cc(OC)c1OC	none (no result: DRD3 antagonist)
Cc1ccc(CN(Cc2ccco2)C(=O)COc2ccc(Cl)cc2Cl)cc1	GLP1R inv ag inconclusive (no result: GLP-1R agonist, DRD3 antagonist)
CC[C@H]1OC(=O)C[C@@H](O)[C@H](C)[C@@H](O[C@@H]2O[C@H](C)C[C@H](N(C)C)[C@@H]2O)[C@@H](CC=O)C[C@@H](C)C(=O)/C=C\[C@]2(C)O[C@H]2[C@@H]1C	none (no result: D3 ag, DRD3 antagonist, GLP1R inv ag)
COc1ccccc1Oc1ccc(S(=O)(=O)NCc2ccccn2)cc1	DRD3 antagonist -79
OCC1(O)OC[C@@H](O)[C@H](O)[C@@H]1O (some centres not stated)	none (no result: D3 ag, DRD3 antagonist, GLP1R inv ag)
CCCN(CCC)S(=O)(=O)c1ccc2c(c1)N(CC(=O)NCc1ccc(F)cc1Cl)C(=O)CS2	GLP1R inv ag inconclusive (no result: GLP-1R agonist, DRD3 antagonist)
CC(=O)OCCNc1cc(Sc2nc3ccccc3[nH]2)c2nonc2c1[N+](=O)[O-]	DRD3 antagonist -79
CCc1sc(/C=C(/C#N)C(N)=S)cc1[N+](=O)[O-]	none
Cc1cc(C)c(CN2CCN(C(=O)Cn3cnc4c(NCc5ccccc5)ncnc43)CC2)c(C)c1	D3 ag 31, GLP1R inv ag 8.9µM
CCOc1cccc2sc(N(CCN(C)C)C(=O)c3ccc4c(c3)OCCO4)nc12	DRD3 antagonist -66, GLP1R inv ag inconclusive
c1ccc(C(c2ccccc2)N2CCN(Cc3nnnn3C3CCCC3)CC2)cc1	GLP1R inv ag 7.94µM
CCC[C@@H](CN1CCC[C@H]1CN1C(N)=NC[C@@H]1Cc1ccccc1)N1C[C@@H](Cc2ccccc2)N(CCc2ccc(Cl)c(Cl)c2)C1=N	DRD3 antagonist -86.8
Cc1cc(C)cc(NC(=O)C(OC(=O)c2cccs2)c2ccccc2)c1 (configuration not stated)	GLP1R inv ag 10µM
CN(C)S(=O)(=O)N1CCN(S(=O)(=O)c2ccc3ccccc3c2)CC1	none
Cc1ccc(NC(=O)Cn2c(=O)ccc3cc(S(=O)(=O)N4CCC(C)CC4)ccc32)cc1Cl	none (no result: DRD3 antagonist)
COc1ccc(NC(=O)Cn2c(=O)n(Cc3ccco3)c(=O)c3sc4ccccc4c32)cc1Cl	none (no result: DRD3 antagonist)
CCOc1ccc(/C=C/C(O)=C2/C(=O)N(C)C3(C)CC2c2ccccc2O3)cc1OC (configuration not stated)	GLP1R inv ag 3.2µM
CCN(CC)CCOC(=O)C(c1ccccc1)C1CCCCC1 (configuration not stated)	DRD3 antagonist -89, GLP1R inv ag inconclusive
CN(C)CCCOc1ccc2c(c1)Sc1ccccc1CC2=O	DRD3 antagonist inconclusive, GLP1R inv ag inconclusive
CC(=O)N1N=C(c2ccc(Cl)cc2)CC1c1ccc([N+](=O)[O-])cc1 (configuration not stated)	none
Cc1cc(C)c(C(=O)CN2C(=O)NC3(CCCCC3)C2=O)cc1C	D3 ag 35
CC1=CC(=C(C#N)c2nc3ccccc3s2)C=C(C)N1Cc1ccco1	DRD3 antagonist -56
Cc1ccc2cccc(NC(=O)COc3ccccc3Cl)c2n1	none (no result: DRD3 antagonist)
CC(=O)Nc1ccc(NC(=O)Cn2cc3c(n2)CCCCC3)cc1	none (no result: GLP-1R agonist, DRD3 antagonist)

Screens (PubChem BioAssay)
